Screens deposited in PubChem by National Center for Advancing Translational Sciences (NCATS).
G9a block: blocks human histone lysine methyltransferase G9a; Potency, µM (doses to about 102 µM), for inactives: at the highest dose activity, negative = inhibition, usual class: inhibitors; G9a H3K9 monomethylation, AlphaScreen, 2 h; 8.8% of 350,000 active; also: % is scaled to controls: 0 for no effect and ±100 for the full control effect; nearly all actives have a fitted effect of over 75% in size
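AlphaScreen detection with an anti-monomethyl H3K9 antibody quantified product after a 2 h room-temperature reaction containing 500 nM biotinylated H3K9 peptide, 20 µM SAM and 20 nM enzyme, which had been preincubated 15 min with compound.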
HP1b binding inh: HP1-beta chromodomain-methylated histone interaction inhibition; Potency, µM (titrated, usually from 114 µM), for the others: at the highest dose activity change, negative = inhibition, actives largely listed as inhibitors; P83916; 0.56% of 390,000 active; AlphaScreen HP1-beta / biotin-H3K9me3 peptide binding; also: nearly all actives have a fitted effect of over 70% in size
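AlphaScreen: HP1-beta (50 nM) preformed 30 min with biotin-H3(1-18)K9me3 peptide (50 nM) in PBS pH 7.4, 0.01% Tween-20. Compound added for 30 min at RT, then streptavidin donor/nickel chelate acceptor beads (10 ug/mL) for 30 min.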
Sfp PPTase inh: inhibitors of Bacillus subtilis Sfp phosphopantetheinyl transferase | Q9F4F7 | Biochemical Sfp PPTase activity, qHTS | Potency, µM, inactives show largest response in the series, negative = inhibition, actives largely listed as inhibitors | 3.5% of 310,000 active | AID 1490;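 also: the enzyme is Sfp with the accession as filed and its product quenches rhodamine fluorescence; 0% = enzyme reaction without inhibitor and -100% = no enzyme wells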
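Buffer: 50 mM Hepes-Na pH 7.6, 10 mM MgCl2, 0.01% Nonidet P-40, 0.01% BSA. Enzyme 15 nM, pre-exposed to compound 15 min; substrates then added and fluorescence change tracked over 30 min.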
BAZ2B inh: inhibitors of human BAZ2B bromodomain | Q9UIF8 | AlphaScreen BAZ2B-H3K14Ac peptide displacement | Potency, µM (highest dose often 114 µM), for the others: at the highest dose activity change, negative = inhibition, hits mostly inhibitors | 4.4% of 360,000 active | AID 504333; also: % is scaled to controls: 0 for no effect and ±100 for the full control effect; nearly all actives have a fitted effect of over 60% in size
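Complex of BAZ2B and biotin-H3K14Ac (50 nM apiece) forms over 30 min at RT, then faces library compounds up to 110 uM for another 30 min; AlphaScreen beads added, 20 min dark incubation, luminescence read.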
PLK1 PBD inh: blocks phosphopeptide binding to human PLK1 polo-box domain | P53350 | Plk1 PBD binding of FITC phosphopeptide, fluorescence polarization | Potency, µM, without a hit: max response, negative = inhibition, usual class: inhibitors | 2.8% of 360,000 active; also: series mostly up to about 57 µM; % is scaled to controls: 0 for no effect and ±100 for the full control effect; nearly all actives have a fitted effect of over 65% in size
Target sequence (P53350 whole entry, looked up, the tested form may be a part): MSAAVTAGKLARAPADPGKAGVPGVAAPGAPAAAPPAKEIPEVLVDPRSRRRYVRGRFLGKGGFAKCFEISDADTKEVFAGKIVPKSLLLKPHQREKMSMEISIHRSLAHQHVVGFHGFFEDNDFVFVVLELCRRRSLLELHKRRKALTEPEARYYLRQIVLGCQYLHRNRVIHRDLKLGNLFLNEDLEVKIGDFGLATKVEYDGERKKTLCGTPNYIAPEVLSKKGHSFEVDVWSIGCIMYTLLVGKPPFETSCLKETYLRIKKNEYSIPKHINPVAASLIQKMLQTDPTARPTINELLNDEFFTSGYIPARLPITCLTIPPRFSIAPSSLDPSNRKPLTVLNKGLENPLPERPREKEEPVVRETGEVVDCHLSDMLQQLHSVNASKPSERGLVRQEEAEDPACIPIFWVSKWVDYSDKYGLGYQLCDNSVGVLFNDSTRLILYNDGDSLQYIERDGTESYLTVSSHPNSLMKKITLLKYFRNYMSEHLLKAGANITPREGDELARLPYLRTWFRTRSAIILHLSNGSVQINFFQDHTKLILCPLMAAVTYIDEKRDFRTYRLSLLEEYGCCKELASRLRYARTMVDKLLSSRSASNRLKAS
JMJD2A Tudor inh: JMJD2A Tudor domain (human) inhibition | 4.4% of 390,000 active | AlphaScreen JMJD2A-Tudor / H3K4me3 peptide binding | AID 504339 | Potency, µM (highest dose often 114 µM), for the others: at the highest dose activity change, negative = inhibition, actives largely listed as inhibitors | O75164; also: % is scaled to controls: 0 for no effect and ±100 for the full control effect; nearly all actives have a fitted effect of over 50% in size
Starred values were filed as active, the others as inactive; ? = inconclusive; nt = no result given; ! = not active in a repeat; [ ] = remark or other dose. Rows were chosen to be rich in hits. Some 12% of all compounds tested hit in one or more screens of this group. Calls follow the shape of the dose curve; as a rule, active = well fitted curve in the direction sought with a large enough effect; inconclusive = small, poorly fitted or top-dose-only effect, or another doubt; inactive = no such curve, though single readings can be large; an effect the other way counts as inactive or inconclusive. Potency is read from the fitted curve at half-maximal effect.

SMILES | G9a block | HP1b binding inh | Sfp PPTase inh | BAZ2B inh | PLK1 PBD inh | JMJD2A Tudor inh
CCCCCC(=O)N(O)C1CC(=O)N(c2ccccc2)C1=O (centres undefined) | 1.4µM* | -78% | 13µM* | -29% | ? | 22µM*
CCc1cccc(NC(=O)CS(=O)Cc2nc(-c3ccc(C)cc3)oc2C)c1 (centres undefined) | 45µM* | 1% | -10% | -39% | -4% | -29%
O=C(NCCN1CCOCC1)C1(C(F)(F)F)C/C(=C\Cc2ccccc2)CCCO1 (centres undefined) | nt | 38% | 2% | nt | 1% | -3%
O=C1c2cccnc2C(Nc2ccccc2)N1Cc1ccco1 (centres undefined) | 25µM* | 11% | 50µM* | 56µM* | -30% | 32µM*
COc1ccc(OC)c(NC(=O)N2CCCc3ccccc32)c1 | nt | 9% | 15% | ? | -1% | -33%
Cc1ccc2[nH]c3ccccc3c(=O)c2c1 | 2% | 43% | 3% | 1% | -3% | 6%
COc1ccc(N2CCN(c3nc(Cl)nc(Nc4ccc(F)cc4)n3)CC2)cc1 | 10µM* | 30% | -4% | ? | -7% | -11%
NC(=O)c1ccc[n+](CC(=O)c2ccccc2)c1 | ? | 62% | 5% | -24% | -4% | -13%
CCOC(=O)c1scc(-c2ccc(C)cc2)c1S(=O)(=O)Nc1cccc(CC)c1 | 7%[59 µM] | 5% | nt | -5% | nt | 5%
COc1ccc(N2CCN(C(=O)c3ccccc3NS(=O)(=O)c3ccc(C)cc3)CC2)cc1 | 50µM* | -19% | 9% | ? | -2% | ?
CC1CCCN(c2nc(N(C)c3ccccc3)nc(N)c2[N+](=O)[O-])C1 (centres undefined) | 32µM* | ? | 12% | ? | -4% | ?
O=C(CCCc1nc2ccccc2s1)Nc1nccs1 | 40µM* | 23% | 45µM* | -2% | -25% | -11%
O=C(NNS(=O)(=O)c1ccc([N+](=O)[O-])cc1)c1ccc([N+](=O)[O-])cc1 | 17%[2.33 µM] | ? | 2% | -19% | -8% | 1.3µM*
Cc1cc(C)nc(-n2nc(C)cc2NC(=O)c2cccc(S(=O)(=O)N3CCCCC3)c2)n1 | 8.9µM* | nt | 4% | -3% | nt | nt
COc1cccc(/C=C/C(=O)NCc2ccc(S(N)(=O)=O)cc2)c1 | 8% | 18% | 17% | 2% | -6% | -3%
N#C/C(=C\c1ccc(O)c(O)c1)C(=O)NCCCc1ccccc1 | 3.4µM* | ? | 63µM*! | 8.9µM* | -19% | 45µM*
CC(=O)NC(Cc1ccccc1)C(=O)NC1CCN(C(=O)c2ccc([N+](=O)[O-])cc2)CC1 (centres undefined) | 21% | 11% | 8% | 10% | 3.4µM* | -34%
CN(Cc1ccccc1F)c1nc(-c2cccnc2)nc2ccccc12 | -29% | 75% | -27% | 2% | -3% | -2%
CC(=O)c1ccc(N2Cc3ccccc3C3(CCOCC3)C2=N)cc1 | 56µM* | 37% | 13% | -25% | 2% | -5%
COc1ccc(NC(=O)c2cn(C)c(=O)c3cc(OC)c(OC)cc23)cc1OC | 16% | 26% | 10% | -17% | -10% | -18%
COC(=O)/C(=C\C(=O)c1ccccc1)Nc1cccc(C(F)(F)F)c1 | nt | 17% | -36% | ? | -11% | ?
O=C(c1ccccc1)N1CCCc2ccccc21 | -1%[59 µM] | 37% | 14% | 4% | 0% | 3%
O=S(=O)(CCc1ccncc1)Cc1ccc2c3c(cccc13)CC2 | 50µM* | 25% | 6% | -3% | 0% | -4%
Cc1nc(NCc2ccco2)c(C#N)c2c1COC(C)(C)C2 | 3%[59 µM] | 32% | 20% | -10% | -9% | -5%
CCc1c2c(nc3ccc(OC)cc13)COC2 | nt | nt | 15% | nt | nt | nt
SMILES | G9a block | HP1b binding inh | Sfp PPTase inh | BAZ2B inh | PLK1 PBD inh | JMJD2A Tudor inh
CCCC(=O)NNc1c2ccccc2nc2ccccc12 | 9%[59 µM] | 23% | -1% | -30% | 6% | -12%
S=C(NCCc1ccccc1)NCc1cccs1 | 25%[59 µM] | 13% | -14% | 17% | -15% | -9%
O=C(CCNC(=O)c1ccc(Br)cc1)Nc1nccs1 | 12% | 21% | 24% | -4% | 8% | 0%
Cc1cc2c(N)cccc2nn1 | 2.8µM* | 5% | 2µM* | 79µM* | -22% | -25%
CCc1nc2cccnc2n1-c1ccc(CC(=O)Nc2cccc(C)c2C)cc1 | ? | 15% | nt | -12% | nt | -14%
COc1cccc(NC(=O)NCc2c(-c3ccccc3)noc2C)c1 | 8% | 7% | 9% | -2% | -4% | -8%
COc1ccc(C(=O)N(Cc2cc(OC)c(OC)c(OC)c2)CC2CCCO2)cc1 (centres undefined) | -1%[59 µM] | 13% | nt | -6% | nt | -8%
CC(=O)C1=C(C)NC(SCC(=O)Nc2nc3ccccc3s2)=C(C#N)C1c1ccc(Cl)cc1 (centres undefined) | 8.9µM* | 10% | 40µM* | -25% | -10% | -32%
CCOC(=O)N1CCN(C(=S)NC(=O)c2cncc(Br)c2)CC1 | 4µM* | -11% | -19% | -30% | 19µM* | -14%
Cn1cccc1/C=N/n1c(-c2ccc(C(C)(C)C)cc2)n[nH]c1=S | 7.9µM* | 50µM* | -2% | 45µM* | ? | 50µM*
O=S(=O)(NCCc1csc2nc(-c3ccc(F)cc3)nn12)c1ccc(Br)cc1 | 4%[59 µM] | 28% | nt | 2% | nt | 0%
COc1ccc2c(c1)OCC(Cc1ccc(OC)c(O)c1)C2=O (centres undefined) | -4%[2.33 µM] | nt | 2% | nt | nt | nt
Cn1nnc2c(NCc3ccccc3)ncnc21 | -8%[59 µM] | 16% | nt | 3% | nt | 9%
CN(C(=O)CSc1nc2ccccc2o1)C1CCS(=O)(=O)C1 (centres undefined) | -5%[2.33 µM] | 6% | nt | 7% | -12% | -10%
CCOC(=O)C1CCCN(C2CC(=O)N(c3cccc(C(F)(F)F)c3)C2=O)C1 (centres undefined) | ? | 46% | 50µM* | -31% | -8% | 56µM*
Cn1c(=O)n(C)c2cc(N3CCCCC3)c(NC(=O)c3ccc(Cl)cc3)cc21 | -34%[59 µM] | 24% | nt | ? | nt | -12%
COC(=O)c1cc2c(=O)c3ccccc3oc2nc1/C=C/N(C)C | 1% | 47% | -6% | -1% | 24% | 18%
